# “And” between values parts separate entries of the source, which are not always exact repeats. Equal values may be shown once. The panel holds about 83,000 compounds, 20% with a hit somewhere; the sample as a whole holds those more often.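 Testing used 96-well plates and a 48-hour single-concentration exposure. Example: -40 means 40% of the starting cells died.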 A structure can be active in one record and inactive in another. The source made the active and inactive calls.
# Test system: NCI-H226 lung
# Experiment: NCI-60 one-dose screen, 48 h (100 = growth as untreated, 0 = no growth, -100 = all killed)
# Settings: 10 µM unless noted
# Experimental: Growth inhibition of the NCI-H226 human Non-Small Cell Lung tumor cell line is measured as a screen for anti-cancer activity. Cells are grown in 96 well plates and exposed to the test compound for 48 hours. Compounds are tested at a single concentration, which is 10^-5 M for most compounds. The reported endpoint is percent growth (GI% or GIPRCNT), where numbers from 0 - 100% represent growth inhibition, and numbers from -100% - 0 represent cell death. For example, a value of 40 represents 60% growth inhibition. A value of 0 means no net growth occurred over the course of the experiment. A value of -40 indicates 40% of cells at the beginning of the experiment died by the end of the experiment. A value of -100 means all cells are dead at the end of the experiment.
# NCI-60 Human Tumor Cell Lines Screen was performed using the standard one-dose NCI protocol, which is described in more detail at https://dtp.cancer.gov/discovery_development/nci-60/default.htm.
# Compounds with GIPRCNT values below 10 were considered active. Activity score was based on GIPRCNT using the following formula: […]
# Score is 0 for GIPRCNT values of 100 or above, 50 for GIPRCNT values of 0, and 100 for GIPRCNT values of -100.
row,SMILES,growth
1,CC(C)=CCCC(C)C1=C(O)C(=O)C(C)=CC1=O (stereo not given),94.8% (inactive)
2,Cc1cc2cccnc2c2ncccc12,-2.12% (active)
3,CC(C)(C)CC(C)(C)c1ccc(OCCOCCSC(=N)N)cc1,92.4% (inactive)
4,CCCCCCCCCCCC[n+]1ccccc1 (tested in a mixture with another compound),11.3% (inactive)
5,CC(C)(C)c1ccc(O)c(Br)c1,92.5% (inactive)
6,Cc1cc(C(N)=O)cc(C)c1C(=O)OCCCl,105% (inactive)
7,N#CCc1cccc2ccccc12,100% (inactive)
8,C=C(C(N)=O)C(N)C(=O)O (stereo not given),112% (inactive)
9,COC(=O)c1nc(=S)[nH]c(C(=O)OC)c1C(=O)c1ccc(Cl)c(Cl)c1,102% (inactive)
10,Oc1ccccc1N=Cc1ccccc1,86.3% (inactive)
11,COC(=O)[C@]1(C)CCC[C@]2(C)c3ccc(C(C)C)cc3C(=O)[C@@H](Br)[C@@H]12,81.7% (inactive)
12,COc1ccc(/C=C2/C(=O)ON=C2C)cc1,101% (inactive)
13,CCCOS(=O)(=O)c1ccccc1,103% (inactive)
14,NC(=S)N/N=C\c1nccc2c(N)cccc12,-5.48% (active)
15,O=C(NNc1ccccc1)OCc1ccccc1,97.7% (inactive)
16,CCCCCCCCCCCC[N+]1(CCCCCCCCCCCC)CCCC(C)C1 (stereo not given),-77% (active)
17,Nc1ccc(-c2ccc(N)c(S(=O)(=O)O)c2)cc1S(=O)(=O)O,119% (inactive)
18,Cc1cc(C(=O)c2ccc(Cl)cc2)ccc1O,90.1% (inactive)
19,Nc1nc(N)c2cc(Sc3cccc(C(F)(F)F)c3)ccc2n1,57.6% (inactive)
20,CN(C)c1ccc(C(C#N)(c2ccccc2)c2ccc(N(C)C)cc2)cc1,72.3% (inactive)

row,SMILES,growth
1,COc1cc(/C=C/C(=O)CC(=O)/C=C/c2ccc(O)c(OC)c2)ccc1O,88.1% (inactive)
2,OC(c1cc(-c2ccc(C(F)(F)F)cc2)nc(C(F)(F)F)c1)C1CCCCN1 (stereo not given),-7.1% (active) and -6.47% (active) and 43.1% (inactive)
3,CCOC(=O)C1(C)CCCC1N (stereo not given),99.1% (inactive)
4,CC1CC(C)(C)OB(OC(C)CC(C)(C)OB2OC(C)CC(C)(C)O2)O1 (stereo not given),107% (inactive)
5,O=C(NOC(=O)c1ccccc1)c1ccccc1,106% (inactive)
6,Nc1cccc2cccc([N+](=O)[O-])c12,94.8% (inactive)
7,CC1(C)OCC(COC(c2ccccc2)(c2ccccc2)c2ccccc2)O1 (stereo not given),92.1% (inactive)
8,CCCCCCCCCCCC1=NCCCN1CCCC,103% (inactive)
9,S=C=Nc1ccc(N2CCOCC2)cc1,86% (inactive)
10,CN(C)c1ccc(/C=C/c2ccnc3ccccc23)cc1,23.5% (inactive)
11,Cc1ccc(/C=C2\CNC/C(=C\c3ccc(C)cc3)C2=O)cc1,-63.2% (active)
12,Cc1nn(CCO)c(C)c1N=[N+]([O-])c1c(C)nn(CCO)c1C,-28.5% (active)
13,CC1(C)CCCC2=C1C(=O)N(SC(Cl)(Cl)Cl)C2=O,93.6% (inactive)
14,O=C(c1ccccc1)c1ccc(O)c2ncccc12,29.3% (inactive)
15,Cc1ccccc1NC(=O)Cc1csc2[n+]1C(=O)/C(=C/c1ccc([N+](=O)[O-])cc1)S2,91.1% (inactive)
16,Oc1ccc2c(c1)CCc1ccccc1-2,93.5% (inactive)
17,COc1ccc(C(Cn2ccnc2)Sc2ccc(Cl)c(Cl)c2)cc1 (stereo not given),69.7% (inactive)
18,O=[N+]([O-])c1ccc([I+]c2ccccc2)cc1,-30.2% (active)
19,NC(=Nc1nc(-c2ccccn2)cc2ccccc12)c1ccccn1,21.4% (inactive)
20,O=S(=O)(O)c1cnccn1,104% (inactive)
